In all, about 5,500 compounds went through this assay and about 2,000 (36%) were called active. Roughly 18% stayed inconclusive and do not appear here. No stated cut-off is given here; in the data, active means normalized growth mostly below about 0.91 (no sharp cut-off); inconclusive means no clear call, values can overlap the other calls; inactive means mostly above about 0.92. Some of the results follow.
Assay: chemical genetic growth profiling, strain panel (AID 1159580);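 further: tested at 20 µM; growth read once vehicle control cultures reached saturation at 30 °C; 1 = growth at the plate median or of vehicle wells; lower values mean less growth of the strain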
Details: S. cerevisiae deletion strains, growth OD
[1] = locus YCL061C, strain MRC1, active compounds read low
[2] = locus YDL101C, strain DUN1, active compounds read low
[3] = locus YHR030C, strain SLT2, active compounds read low
[4] = locus YJL187C, strain SWE1, active compounds read low
[5] = locus YHR079C, strain IRE1, active compounds read low
[6] = locus YJL095W, strain BCK1, active compounds read low
[7] = locus YJR066W, strain TOR1, active compounds read low
[8] = locus YLR113W, strain HOG1, active compounds read low
[9] = locus YNL183C, strain NPR1, active compounds read low
[10] = locus YOR231W, strain MKK1, active compounds read low
[11] = locus YPL256C, strain CLN2, active compounds read low

Measured: normalized growth

O=C(CNc1cccc(Cl)c1)c1ccc(Cl)cc1
active: locus YGR229C, strain SMI1, active compounds read low 0.935 | [4] 0.933
inactive: locus YAL013W, strain DEP1, active compounds read low 0.971 | locus YBR229C, strain ROT2, active compounds read low 0.933 | [1] 0.975 | [2] 0.952 | locus YDL134C, strain PPH21, active compounds read low 0.948 | locus YDR150W, strain NUM1, active compounds read low 0.89 | locus YEL061C, strain CIN8, active compounds read low 0.954 | locus YGR078C, strain PAC10, active compounds read low 0.945 | [3] 0.766 | locus YHR087W, strain rtc3, active compounds read low 0.923 | locus YJR043C, strain POL32, active compounds read low 0.98 | locus YJR075W, strain HOC1, active compounds read low 0.936 | locus YLR039C, strain RIC1, active compounds read low 0.954 | locus YLR058C, strain SHM2 (second series), active compounds read low 0.953 | locus YLR085C, strain ARP6, active compounds read low 0.801 | locus YLR262C, strain YPT6, active compounds read low 0.898 | locus YML094W, strain GIM5, active compounds read low 0.938 | locus YMR219W, strain ESC1, active compounds read low 0.964 | locus YMR263W, strain SAP30, active compounds read low 0.908 | locus YMR307W, strain GAS1, active compounds read low 0.862 | locus YNL128W, strain TEP1, active compounds read low 0.973 | locus YNL153C, strain GIM3, active compounds read low 0.97 | locus YNL298W, strain CLA4 (second series), active compounds read low 0.937 | locus YNL322C, strain KRE1, active compounds read low 0.951 | locus YNR030W, strain Alg12, active compounds read low 0.89 | locus YPL055C, strain LGE1, active compounds read low 0.832 | locus YPL241C, strain CIN2, active compounds read low 0.899 | locus YPR135W, strain CTF4, active compounds read low 0.824

Cc1cc(C)c2cc(C(=O)NCCNc3ccc(C(F)(F)F)cn3)[nH]c2c1
inactive: locus YAR019C, strain CDC15, active compounds read low 0.983 | locus YBL105C, strain PKC1, active compounds read low 0.971 | locus YBR135W, strain CKS1, active compounds read low 0.983 | locus YBR136W, strain MEC1, active compounds read low 0.981 | locus YBR160W, strain CDC28, active compounds read low 0.97 | locus YDL017W, strain CDC7, active compounds read low 0.98 | locus YDL028C, strain MPS1, active compounds read low 0.98 | [2] 0.936 | locus YDL108W, strain KIN28, active compounds read low 0.972 | locus YDL132W, strain cdc53, active compounds read low 0.992 | locus YDR052C, strain DBF4, active compounds read low 0.983 | locus YDR054C, strain cdc34, active compounds read low 0.968 | locus YDR226W, strain ADK1, active compounds read low 0.983 | locus YFL009W, strain cdc4, active compounds read low 0.991 | locus YFL029C, strain CAK1, active compounds read low 0.985 | locus YFR003C, strain YPI1, active compounds read low 0.976 | locus YFR028C, strain CDC14, active compounds read low 0.976 | locus YIL147C, strain SLN1, active compounds read low 0.984 | locus YJL128C, strain PBS2, active compounds read low 0.961 | locus YJR016C, strain ILV3, active compounds read low 0.985 | locus YKL193C, strain SDS22, active compounds read low 0.989 | locus YMR001C, strain CDC5, active compounds read low 0.986 | locus YMR277W, strain FCP1, active compounds read low 0.992 | locus YNL006W, strain LST8, active compounds read low 0.986 | locus YNL161W, strain CBK1, active compounds read low 0.986 | locus YNL207W, strain RIO2, active compounds read low 0.955 | locus YNL222W, strain SSU72, active compounds read low 0.974 | locus YNL307C, strain MCK1 (second series), active compounds read low 0.644 | locus YOL078W, strain AVO1, active compounds read low 0.985 | locus YOR329C, strain SCD5, active compounds read low 0.984 | locus YPL209C, strain IPL1, active compounds read low 0.976 | locus YPR025C, strain CCL1, active compounds read low 0.98 | locus YPR106W, strain ISR1, active compounds read low 1 | locus YPR111W, strain DBF20, active compounds read low 0.944 | strain NNK1, active compounds read low 0.94 | strain TSCII, active compounds read low 0.985
active: locus YDL214C, strain PRR2, active compounds read low 0.468 | locus YDR477W, strain SNF1, active compounds read low 0.457 | locus YER123W, strain YCK3, active compounds read low 0.381 | locus YER133W, strain GLC7, active compounds read low 0.487 | locus YFR019W, strain FAB1, active compounds read low 0.322 | locus YGR040W, strain KSS1, active compounds read low 0.501 | locus YGR052W, strain FMP48, active compounds read low 0.249 | locus YGR092W, strain DBF2, active compounds read low 0.225 | [3] 0.0941 | [5] 0.11 | locus YHR082C, strain KSP1, active compounds read low 0.125 | locus YHR205W, strain SCH9, active compounds read low 0.457 | [6] 0.102 | locus YJL157C, strain FAR1, active compounds read low 0.501 | locus YJR066W, strain TOR1 (second series), active compounds read low 0.212 | [7] 0.121 | locus YKL048C, strain ELM1, active compounds read low 0.511 | locus YKL067W, strain YNK1, active compounds read low 0.567 | locus YKL203C, strain TOR2, active compounds read low 0.233 | [8] 0.137 | locus YLR133W, strain CKI1, active compounds read low 0.446 | locus YLR403W, strain SFP1, active compounds read low 0.557 | locus YML070W, strain DAK1, active compounds read low 0.365 | locus YMR205C, strain PFK2 (second series), active compounds read low 0.551 | locus YNL020C, strain ARK1, active compounds read low 0.415 | [9] 0.169 | locus YOL136C, strain PFK27, active compounds read low 0.398 | locus YOR061W, strain CKA2, active compounds read low 0.59 | locus YOR119C, strain RIO1, active compounds read low 0.341 | [10] 0.129 | locus YPL031C, strain PHO85, active compounds read low 0.276 | locus YPL153C, strain RAD53, active compounds read low 0.184 | locus YPL204W, strain HRR25, active compounds read low 0.268 | [11] 0.137

O=c1c(O)c(-c2ccc(O)cc2)oc2ccccc12
inactive: locus YBR171W, strain sec66, active compounds read low 0.903 | locus YCR088W, strain abp1, active compounds read low 0.962 | locus YDL005C, strain med2, active compounds read low 0.965 | locus YDL040C, strain nat1, active compounds read low 0.934 | locus YDR001C, strain nth1, active compounds read low 0.936 | locus YGL167C, strain pmr1, active compounds read low 0.921 | locus YGL227W, strain vid30, active compounds read low 0.962 | [5] 0.855 | locus YJL092W, strain hpr5, active compounds read low 0.922 | locus YJL115W, strain asf1, active compounds read low 0.971 | locus YJL154C, strain vps35, active compounds read low 0.931 | [7] 0.842 | locus YKR026C, strain gcn3, active compounds read low 0.945 | locus YKR091W, strain srl3, active compounds read low 0.937 | locus YLR357W, strain rsc2, active compounds read low 0.9 | locus YMR125W, strain sto1, active compounds read low 0.972 | locus YMR129W, active compounds read low 0.932 | [9] 0.838 | locus YNL322C, strain KRE1 (second series), active compounds read low 0.909 | locus YNR049C, strain mso1, active compounds read low 0.919
active: locus YAL021C, strain ccr4, active compounds read low 0.576 | locus YAL026C, strain drs2, active compounds read low 0.707 | locus YAL030W, strain snc1, active compounds read low 0.809 | locus YBL061C, strain skt5, active compounds read low 0.714 | locus YBR009C, strain hhf1, active compounds read low 0.7 | locus YBR023C, strain chs3, active compounds read low 0.643 | locus YBR231C, strain swc5, active compounds read low 0.794 | locus YBR279W, strain paf1, active compounds read low 0.749 | locus YCL011C, strain gbp2, active compounds read low 0.762 | locus YCL016C, strain dcc1, active compounds read low 0.849 | [1] 0.904 | locus YCL069W, strain vba3, active compounds read low 0.816 | locus YDR069C, strain doa4, active compounds read low 0.56 | locus YDR137W, strain rgp1, active compounds read low 0.397 | locus YDR159W, strain sac3, active compounds read low 0.792 | locus YDR195W, strain ref2 1.34 [resistant] | locus YDR297W, strain sur2, active compounds read low 0.82 | locus YDR334W, strain swr1, active compounds read low 0.831 | locus YDR335W, strain msn5, active compounds read low 0.789 | locus YDR392W, strain spt3, active compounds read low 0.284 | locus YEL003W, strain gim4, active compounds read low 0.79 | locus YEL037C, strain rad23, active compounds read low 0.853 | locus YEL061C, strain CIN8 (second series), active compounds read low 0.885 | locus YER015W, strain faa2, active compounds read low 0.615 | locus YER016W, strain bim1, active compounds read low 0.863 | locus YER111C, strain swi4, active compounds read low 0.745 | locus YER155C, strain BEM2 (second series), active compounds read low 0.489 | locus YFR010W, strain ubp6, active compounds read low 0.84 | locus YGL173C, strain kem1, active compounds read low 0.499 | locus YGL240W, strain doc1, active compounds read low 0.855 | locus YGL253W, strain hxk2, active compounds read low 0.63 | locus YHR013C, strain ard1, active compounds read low 0.506 | locus YHR027C, strain rpn1, active compounds read low 0.546 | [3] 0.847 | locus YHR142W, strain chs7, active compounds read low 0.495 | locus YJL095W, strain BCK1 (second series), active compounds read low 0.731 | [6] 0.833 | locus YJL129C, strain trk1, active compounds read low 0.717 | locus YJL164C, strain tpk1, active compounds read low 0.564 | locus YJL166W, strain qcr8, active compounds read low 0.538 | [4] 0.725 | locus YKL160W, strain elf1, active compounds read low 0.713 | locus YLL001W, strain dnm1, active compounds read low 0.777 | locus YLL026W, active compounds read low 0.809 | locus YLL041C, strain sdh2, active compounds read low 0.91 | locus YLR027C, strain aat2, active compounds read low 0.695 | [8] 0.719 | locus YLR221C, strain rsa3, active compounds read low 0.697 | locus YLR258W, strain gsy2, active compounds read low 0.766 | locus YLR262C, strain YPT6 (second series), active compounds read low 0.369 | locus YLR320W, strain mms22, active compounds read low 0.426 | locus YLR342W, strain FKS1, active compounds read low 0.757 | locus YLR370C, strain arc18, active compounds read low 0.781 | locus YLR384C, strain iki3, active compounds read low 0.905 | locus YML120C, strain ndi1, active compounds read low 0.669 | locus YMR058W, strain fet3, active compounds read low 0.179 | locus YMR205C, strain PFK2, active compounds read low 0.56 | locus YMR231W, strain pep5, active compounds read low 0.545 | locus YNL071W, strain lat1, active compounds read low 0.471 | locus YNL209W, strain ssb2, active compounds read low 0.458 | locus YNL248C, strain rpa49, active compounds read low 0.837 | locus YOR001W, strain rrp6, active compounds read low 0.695 | locus YOR070C, strain gyp1, active compounds read low 0.666 | locus YOR080W, strain dia2, active compounds read low 0.861 | locus YOR083W, strain WHI5, active compounds read low 0.664 | locus YOR106W, strain vam3, active compounds read low 0.319 | [10] 0.847 | locus YOR265W, strain rbl2, active compounds read low 0.816 | locus YOR270C, strain vph1, active compounds read low 0.328 | locus YOR290C, strain snf2, active compounds read low 0.641 | locus YPL051W, strain arl3, active compounds read low 0.441 | locus YPL078C, strain atp4, active compounds read low 0.651 | locus YPL106C, strain sse1, active compounds read low 0.843 | locus YPL240C, strain hsp82, active compounds read low 0.869 | [11] 0.816

Reference: PubChem BioAssay AID1159580 (chemical genetic matrix, 2015)
